Data on 15 compounds can be found in PubChem BioAssay (NCATS).

A short description of experiment [1]: qHTS of pediatric cancer cell lines to identify multiple opportunities for drug repurposing: Primary screen for A673 cells (AID 1347092). Also: nearly all actives have a fitted effect of over 45% in size. Also: potency is read from the fitted curve at half-maximal effect. The gist of the method: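 A673 cells (500-1,000 cells/well in growth media) were pre-incubated 5 h at 37 degrees C, then exposed to compounds for 48 h. Viability was read as CellTiter-Glo luminescence; concentration-response curves came directly from the primary screen.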
Background: Quantitative high-throughput screening tests each substance at several concentrations.

Experiment [2] is described as follows: qHTS of pediatric cancer cell lines to identify multiple opportunities for drug repurposing: Primary screen for BT-37 cells (AID 1347094). Also: series mostly up to about 57 µM. The gist of the method:
(§1)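 Primary screen of approved and investigational compounds on cells in growth media at 37 degrees C, 5% CO2. MIPE set at 11-point and NPC set at 8-point dilutions; viability scored by ATP-based luminescence at 48 hours.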

Experiment [3] in a line: qHTS of pediatric cancer cell lines to identify multiple opportunities for drug repurposing: Primary screen for NB-EBc1 cells (AID 1347095). The gist of the method: as §1
Experiment [4] in a line: qHTS of pediatric cancer cell lines to identify multiple opportunities for drug repurposing: Primary screen for U-2 OS cells (AID 1347096). Also: nearly all actives have a fitted effect of over 50% in size. The gist of the method:
(§2)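 Viability after 48 h compound treatment at 37C, 500-1,000 cells/well, read as ATP luminescence with CellTiter-Glo. Primary screens used 11-point (MIPE, 0.78 nM-46 µM) or 8-point (NPC, 0.59 nM-46 µM) final concentrations; follow-up screens used 11-point dilutions.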

A short description of experiment [5]: qHTS of pediatric cancer cell lines to identify multiple opportunities for drug repurposing: Primary screen for LAN-5 cells (AID 1347100). Also: potency is read from the fitted curve at half-maximal effect. The gist of the method: as §2
The nature of experiment [6]: qHTS of pediatric cancer cell lines to identify multiple opportunities for drug repurposing: Primary screen for Rh18 cells (AID 1347102). Also: nearly all actives have a fitted effect of over 65% in size. The gist of the method:
as §2

Experiment [7] can be described thus: qHTS of pediatric cancer cell lines to identify multiple opportunities for drug repurposing: Primary screen for RD cells (AID 1347104). Also: nearly all actives have a fitted effect of over 55% in size. Also: potency is read from the fitted curve at half-maximal effect. The gist of the method: as §1
Experiment [8] can be described thus: qHTS of pediatric cancer cell lines to identify multiple opportunities for drug repurposing: Primary screen for MG 63 (6-TG R) cells (AID 1347105). Also: nearly all actives have a fitted effect of over 50% in size. Also: potency is read from the fitted curve at half-maximal effect. The gist of the method:
as §1

Experiment [9] is described as follows: qHTS of pediatric cancer cell lines to identify multiple opportunities for drug repurposing: Primary screen for control Hh wild type fibroblast cells (AID 1347106).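 Also: series mostly up to about 46 µM; a drop in luminescence marks cytotoxicity and a rise apparent proliferation; nearly all actives have a fitted effect of over 55% in size.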 In a few lines:
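Cells (500-1,000/well) in growth media were settled 5 h at 37 degrees C, then given compounds for 48 h. Viability was read as CellTiter-Glo luminescence. Primary runs used MIPE at 11 points (0.78 nM-46 µM) and NPC at 8 points (0.59 nM-46 µM); follow-ups used 11 points.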

A short description of experiment [10]: qHTS of pediatric cancer cell lines to identify multiple opportunities for drug repurposing: Primary screen for Rh30 cells (AID 1347107). Also: series mostly up to about 46 µM; nearly all actives have a fitted effect of over 75% in size. In a few lines:
as §2

Experiment [11] in a line: qHTS of pediatric cancer cell lines to identify multiple opportunities for drug repurposing: Primary screen for Saos-2 cells (AID 1347097). Also: nearly all actives have a fitted effect of over 40% in size. Also: potency is read from the fitted curve at half-maximal effect. In a few lines: as §1
Experiment [12] is described as follows: qHTS of pediatric cancer cell lines to identify multiple opportunities for drug repurposing: Primary screen for SK-N-SH cells (AID 1347098). Also: nearly all actives have a fitted effect of over 65% in size. Also: potency is read from the fitted curve at half-maximal effect. The gist of the method: (§3)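 Cells (500-1,000/well) rested 5 h, then received compounds for 48 h; metabolically active cells were measured by CellTiter-Glo luminescence. Final concentrations spanned up to 46 µM (MIPE, 11-point) or 0.59 nM-46 µM (NPC, 8-point) in primary screens, 11-point in follow-ups.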

Experiment [13] is described as follows: qHTS of pediatric cancer cell lines to identify multiple opportunities for drug repurposing: Primary screen for Rh41 cells (AID 1347108).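 Also: series mostly up to about 46 µM; luminescence drop marks cytotoxic hits; nearly all actives have a fitted effect of over 70% in size.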 The gist of the method:
as §1

Experiment [14] in a line: qHTS of pediatric cancer cell lines to identify multiple opportunities for drug repurposing: Primary screen for NB1643 cells (AID 1347099). Also: nearly all actives have a fitted effect of over 50% in size. Also: potency is read from the fitted curve at half-maximal effect. The gist of the method: as §1
Experiment [15] can be described thus: qHTS of pediatric cancer cell lines to identify multiple opportunities for drug repurposing: Primary screen for BT-12 cells (AID 1347101). Also: nearly all actives have a fitted effect of over 25% in size. In a few lines:
as §3

A short description of experiment [16]: qHTS of pediatric cancer cell lines to identify multiple opportunities for drug repurposing: Primary screen for OHS-50 cells (AID 1347103). Also: nearly all actives have a fitted effect of over 40% in size. Also: potency is read from the fitted curve at half-maximal effect. In a few lines:
as §3

Experiment [17] can be described thus: qHTS of pediatric cancer cell lines to identify multiple opportunities for drug repurposing: Primary screen for SK-N-MC cells (AID 1347093). Also: potency is read from the fitted curve at half-maximal effect. The gist of the method: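 Metabolically active cells were quantified by ATP-dependent luminescence (CellTiter-Glo, 15 min at room temperature) following 48 h treatment. Cells had been plated at 500-1,000 per well and settled for 5 h beforehand.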

The nature of experiment [18]: qHTS of pediatric cancer cell lines to identify multiple opportunities for drug repurposing: Confirmatory screen for SK-N-MC cells (AID 1347111).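 Also: cells exposed to compound for 48 h before the readout; nearly all actives have a fitted effect of over 70% in size.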 Also: potency is read from the fitted curve at half-maximal effect. The gist of the method: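 SK-N-MC cells at 500-1,000 cells/well in growth media were pre-incubated 5 h, then exposed to compounds at 11-point dilutions for 48 h at 37 degrees C, 5% CO2. Viability was read as CellTiter-Glo luminescence.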

Experiment [19] is described as follows: qHTS of pediatric cancer cell lines to identify multiple opportunities for drug repurposing: Confirmatory screen for BT-12 cells (AID 1347112). Also: nearly all actives have a fitted effect of over 55% in size. In a few lines: as §2
A short description of experiment [20]: qHTS of pediatric cancer cell lines to identify multiple opportunities for drug repurposing: Confirmatory screen for NB1643 cells (AID 1347109). Also: nearly all actives have a fitted effect of over 45% in size. The gist of the method: as §2

Values joined by “and” are separate entries in the source; they are usually repeats but may differ in a detail not shown here. Equal values may be shown once. Records with an inconclusive call do not appear. Active and inactive are the calls of the source. Calls follow the shape of the dose curve; as a rule, active = well fitted curve in the direction sought with a large enough effect; inconclusive = small, poorly fitted or top-dose-only effect, or another doubt; inactive = no such curve, though single readings can be large; an effect the other way counts as inactive or inconclusive.

Consider `Nc1cccc(S(=O)(=O)N2CCCN(S(=O)(=O)c3ccc4c(c3)OCCO4)CC2)c1`, for which the Potency result in experiment [1], in [2], in experiment [3], in experiment [4], in experiment [5] and in experiment [6] was “inactive” each time. For the same compound, the Potency result in [7], in [8], in experiment [9] and in experiment [10] was “inactive” in each case.

As to `Cc1ccc(-n2nc(C(C)(C)C)cc2NC(=O)Nc2ccc(OCCN3CCOCC3)c3ccccc23)cc1`, the Potency is 4.69 µM (active) in experiment [1], 0.541 µM (active) in experiment [12] and 26.4 µM (active) in [7]. The Potency result in experiment [2], in experiment [3], in experiment [4], in experiment [11], in experiment [5] and in experiment [6] was “inactive” in each case. Also, the Potency entry in [9], in [10] and in [13] was “inactive” each time.

For `CC(c1cc2ccccc2s1)N(O)C(N)=O` (stereo unspecified), the Potency entry in experiment [1], in [2], in experiment [3], in [4], in experiment [11] and in experiment [12] was “inactive” in each case. Also, the Potency result in experiment [14], in experiment [5], in experiment [15], in experiment [6], in experiment [16] and in experiment [7] was “inactive” each time. For the same compound, the Potency result in experiment [8], in [9], in experiment [10] and in experiment [13] was “inactive” each time.

With `Cc1ccc(N(CC2=NCCN2)c2cccc(O)c2)cc1`, the Potency in [1] was 18.7 µM (active) and 16.8 µM (active); in experiment [16], 27.3 µM (active) and 30.9 µM (active). In addition, the Potency entry in experiment [2], in [3], in [4], in [14], in experiment [5] and in experiment [6] was “inactive” throughout. Moreover, the Potency result in [7], in [8], in experiment [9], in [10] and in experiment [13] was “inactive” throughout.

As for `COCCNCCCn1c(C(=O)CF)c(-c2ccc(C)cc2)c2c(N)ncnc21`, the Potency in [1] is 23.5 µM (active). The Potency entry in experiment [2], in experiment [3], in [4], in experiment [5], in experiment [15] and in experiment [7] was “inactive” throughout. The Potency result in experiment [9] and in [13] was “inactive” each time.

With `CCCS(=O)(=O)Nc1ccc(F)c(C(=O)c2c[nH]c3ncc(-c4ccc(Cl)cc4)cc23)c1F`, the Potency in experiment [1] was 9.35 µM (active); in [17], 10.5 µM (active); in [12], 4.82 µM (active); in [14] it was 3.32 µM (active); in [5], 20.9 µM (active); in experiment [16] it was 6.85 µM (active). Further, the Potency is 18.7 µM (active) in experiment [7], 14.8 µM (active) in experiment [8] and 23.3 µM (active) in [18]. Besides, in [19], the Potency result was “inactive”.

Take `Oc1ccc(C2CNCCc3c2cc(O)c(O)c3Cl)cc1` (stereo unspecified): the Potency entry in experiment [1], in experiment [2], in experiment [3], in experiment [4], in [11] and in [12] was “inactive” each time. Also, the Potency result in experiment [14], in experiment [5], in [15], in experiment [6], in experiment [16] and in experiment [7] was “inactive” in each case. Moreover, the Potency entry in [8], in experiment [9], in experiment [10] and in experiment [13] was “inactive” throughout.

As for `O=C1CCCC2=C1C(c1[nH]ncc1Cl)N=C(Nc1nc3ccccc3o1)N2` (stereo unspecified), the Potency entry in [1], in [2], in experiment [3], in experiment [4], in experiment [5] and in experiment [6] was “inactive” throughout. In addition, the Potency entry in experiment [8], in [9] and in experiment [10] was “inactive” each time.

For the compound `NS(=O)(=O)c1cc2c(cc1Cl)NC=NS2(=O)=O`, the Potency result in experiment [1], in experiment [2], in [3], in experiment [4], in experiment [11] and in experiment [12] was “inactive” each time. Also, the Potency result in experiment [14], in [5], in [15], in [6], in experiment [16] and in experiment [7] was “inactive” in each case. For the same compound, the Potency result in experiment [8], in experiment [9], in experiment [10] and in experiment [13] was “inactive” in each case.

As to `O=C(NOC[C@H](O)CO)c1ccc(F)c(F)c1Nc1ccc(I)cc1F`, the Potency was 5.9 µM (active) in experiment [1], 0.0469 µM (active) in [17], 0.341 µM (active) in [12] and 0.0935 µM (active) in experiment [7]. Moreover, the Potency entry in experiment [11], in experiment [6], in [16], in [20] and in [18] was “inactive” each time.

For the compound `O=C(O)[C@@H](c1ccc(OCc2ccc3ccccc3n2)cc1)C1CCCC1`, the Potency entry in experiment [1], in experiment [2], in [4], in experiment [11], in experiment [12] and in experiment [5] was “inactive” in each case. The Potency entry in [15], in [6], in experiment [7], in [8], in experiment [9] and in experiment [10] was “inactive” throughout.

`Cc1[nH]c(=O)c(C#N)cc1-c1ccncc1`: the Potency result in experiment [1], in [2], in experiment [3], in [4], in experiment [11] and in experiment [12] was “inactive” each time. For the same compound, the Potency result in experiment [5], in experiment [15], in [6], in experiment [16], in experiment [7] and in [8] was “inactive” throughout. Besides, the Potency entry in experiment [9], in experiment [10] and in [13] was “inactive” throughout.

Take `CN(C)c1ccc(Nc2nc(N)n(C(=O)c3c(F)cccc3F)n2)cc1`: the Potency was 2.35 µM (active) in experiment [1]; 0.469 µM (active) in experiment [17]; 16.6 µM (active) in experiment [11]; 3.83 µM (active) in experiment [12]; 11.8 µM (active) in experiment [14]; 0.833 µM (active) in experiment [5]. In [8], the Potency was 18.7 µM (active). Further, the Potency entry in [6], in experiment [9], in experiment [10] and in [13] was “inactive” each time.

As for `O=C1CCc2cc(OCCCCc3nnnn3C3CCCCC3)ccc2N1`, the Potency result in experiment [1], in experiment [2], in experiment [3], in [4], in [11] and in [12] was “inactive” throughout. Moreover, the Potency result in [5], in [15], in experiment [6], in experiment [16], in experiment [7] and in [8] was “inactive” throughout. Besides, the Potency result in experiment [9], in experiment [10] and in experiment [13] was “inactive” throughout.

Consider `Cc1c(C)c2c(c(C)c1O)CCC(C)(COc1ccc(CC3SC(=O)NC3=O)cc1)O2` (stereo unspecified), for which the Potency result in experiment [1], in experiment [2], in experiment [3], in [4], in experiment [11] and in experiment [12] was “inactive” each time. The Potency result in experiment [14], in experiment [5], in experiment [6], in [16], in experiment [7] and in [8] was “inactive” each time. The Potency entry in [9], in experiment [10], in experiment [13], in experiment [20], in experiment [18] and in experiment [19] was “inactive” throughout.
